Inconclusive results are not listed. A call without a number means that no potency is given here. Active and inactive are the calls of the source. Calls come from the whole dose curve; as a rule, active = well fitted inhibition curve with a large enough effect; inconclusive = small, poorly fitted or top-dose-only effect; inactive = flat fitted curve, though single readings scatter.
Test system: CRL-7250
Test: qHTS assay to identify novel small-molecules to repurpose for Merkel cell carcinoma treatment (AID 1296009); note: nearly all actives have a fitted effect of over 60% in size
Settings: MCC and control cell lines, CellTiter-Glo viability, 72 h; series mostly up to 92 µM
How it was run: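 Cells were treated for 72 hr at 37 degree celsius with compounds in 8- or 11-point dose response. Viability was read by CellTiter-Glo luminescence, normalized to no-cell (cytotoxicity) and DMSO controls.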

SMILES | Potency
O=C(Cc1ccc(-c2ccccc2)cc1)NC1CCC1 | inactive
C[C@@H]1[C@H]2[C@H](O[C@@H]3O[C@H](CO)[C@@H](O)[C@H](O)[C@H]3O)OC=C(C(=O)O)[C@H]2C[C@@H]1O | inactive
NC(=O)[C@H](O[C@@H]1O[C@H](CO)[C@@H](O)[C@H](O)[C@H]1O)c1ccccc1 | inactive
CC(C)S(=O)(=O)N[C@H]1CCOC[C@@H]1c1ccc(-c2ccc(C#N)s2)cc1 | inactive
C=C[C@H]1C(O[C@@H]2O[C@H](CO)[C@@H](O)[C@H](O)[C@H]2O)OC=C2C(=O)N3CCc4c([nH]c5ccccc45)[C@H]3C[C@H]21 (stereo not given in full) | inactive
COC(=O)C1=CO[C@@H](O[C@@H]2O[C@H](CO)[C@@H](O)[C@H](O)[C@H]2O)[C@H]2[C@@H]1CC(OC)O[C@@H]2C (stereo not given in full) | inactive
CCC[C@@H]1C[C@@H](C(=O)N[C@@H]([C@H]2O[C@H](SC)[C@H](O)[C@@H](O)[C@@H]2O)[C@@H](C)O)N(C)C1 | inactive
CCOC(=O)c1sc(NC(=O)[C@H](C(C)C)n2c(=O)[nH]c3ccccc3c2=O)nc1C | inactive
Cc1ccc(-c2c(-c3nn(C)c4ncnc(N5CCC(N6CCCCC6)C5)c34)cnn2C)cc1 (stereo not given) | inactive
COc1ccc(C(=O)CC(=O)O)c2c1C=CC(C)(C)O2 | inactive
